# Laboratory results taken from paper PMC7862700, “An all-to-all approach to the identification of sequence-specific readers for epigenetic DNA modifications on cytosine”.
# Columns and labels:
# Assay in all cases: DAPPL (digital affinity profiling via proximity ligation, sequencing); 10 mM Tris-HCl pH 7.5, 50 mM NaCl, 1 mM DTT, 4% glycerol, room temperature, 30 min; GST-TFs on glutathione beads, 16-mer random dsDNA library, 0.1% formaldehyde crosslink after washing; high values mean tight binding
# [1] = target: T1, FEV (Homo sapiens, UniProt Q99581 1-238); conditions: protein: recombinant; tags: N-terminal GST; dsDNA, one strand shown
# T1 sequence: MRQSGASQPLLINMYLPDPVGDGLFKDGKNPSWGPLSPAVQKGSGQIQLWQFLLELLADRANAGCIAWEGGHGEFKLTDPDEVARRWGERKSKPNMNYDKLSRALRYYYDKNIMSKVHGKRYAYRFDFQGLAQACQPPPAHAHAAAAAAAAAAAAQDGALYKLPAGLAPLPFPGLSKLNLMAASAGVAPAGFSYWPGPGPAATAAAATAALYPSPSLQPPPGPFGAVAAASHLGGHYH
# Method in brief: (§1)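 After expression in yeast as GST fusions, human transcription factors were bound to glutathione beads, DNA-barcoded and mixed with a tag-only sample. The pools were incubated with 200 nmole of a 16-mer random double-stranded DNA library in Tris/NaCl/DTT/glycerol buffer (30 min, room temperature), washed and crosslinked with 0.1% formaldehyde. Proximity ligation with BsaI/T4 ligase ran for 1 h at 37 °C, before PCR amplification and sequencing on an Illumina NextSeq500. Binding signal is a hexamer's read frequency for a factor divided by its frequency for the tag-only sample.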
# [2] = target: ETV5 (Homo sapiens, UniProt P41161 1-510); conditions: protein: recombinant; tags: N-terminal GST; dsDNA, one strand shown
# Chain of ETV5 (P41161 whole entry): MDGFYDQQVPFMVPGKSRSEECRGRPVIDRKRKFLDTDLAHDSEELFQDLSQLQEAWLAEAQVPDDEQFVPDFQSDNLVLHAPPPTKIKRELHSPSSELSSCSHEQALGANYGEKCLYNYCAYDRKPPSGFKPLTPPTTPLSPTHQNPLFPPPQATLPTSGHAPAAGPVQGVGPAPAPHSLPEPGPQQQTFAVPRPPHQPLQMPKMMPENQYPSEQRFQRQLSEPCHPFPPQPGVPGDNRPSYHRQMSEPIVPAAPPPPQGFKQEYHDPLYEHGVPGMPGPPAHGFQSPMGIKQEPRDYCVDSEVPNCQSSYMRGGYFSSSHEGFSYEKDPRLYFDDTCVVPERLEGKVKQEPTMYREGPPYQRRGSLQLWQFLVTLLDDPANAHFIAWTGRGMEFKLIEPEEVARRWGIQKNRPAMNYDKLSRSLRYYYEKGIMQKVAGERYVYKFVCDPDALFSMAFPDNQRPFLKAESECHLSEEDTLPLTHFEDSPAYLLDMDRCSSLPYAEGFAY
# Method in brief: as §1
# [3] = target: HSF1 (Homo sapiens, UniProt Q00613 1-529); conditions: protein: recombinant; tags: N-terminal GST; chain copies: 3; dsDNA, one strand shown
# Chain of HSF1 (Q00613 whole entry): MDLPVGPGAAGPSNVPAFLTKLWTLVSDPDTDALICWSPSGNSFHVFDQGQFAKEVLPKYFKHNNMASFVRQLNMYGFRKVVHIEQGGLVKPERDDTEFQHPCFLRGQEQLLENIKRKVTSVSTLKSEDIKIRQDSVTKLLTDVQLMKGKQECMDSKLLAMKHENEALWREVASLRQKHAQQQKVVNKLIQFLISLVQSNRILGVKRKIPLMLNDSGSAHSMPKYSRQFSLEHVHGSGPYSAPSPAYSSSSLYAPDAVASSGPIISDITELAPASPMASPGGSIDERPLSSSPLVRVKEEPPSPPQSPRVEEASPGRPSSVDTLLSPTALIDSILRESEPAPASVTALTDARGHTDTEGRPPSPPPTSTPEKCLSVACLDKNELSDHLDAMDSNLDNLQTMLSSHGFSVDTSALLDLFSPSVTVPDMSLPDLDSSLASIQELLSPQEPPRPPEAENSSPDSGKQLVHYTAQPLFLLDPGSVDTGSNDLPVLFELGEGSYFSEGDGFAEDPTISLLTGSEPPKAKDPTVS
# Method in brief: as §1
# [4] = target: T2, SPIC (Homo sapiens, UniProt Q8N5J4 1-248); conditions: protein: recombinant; tags: N-terminal GST; dsDNA, one strand shown
# T2 sequence: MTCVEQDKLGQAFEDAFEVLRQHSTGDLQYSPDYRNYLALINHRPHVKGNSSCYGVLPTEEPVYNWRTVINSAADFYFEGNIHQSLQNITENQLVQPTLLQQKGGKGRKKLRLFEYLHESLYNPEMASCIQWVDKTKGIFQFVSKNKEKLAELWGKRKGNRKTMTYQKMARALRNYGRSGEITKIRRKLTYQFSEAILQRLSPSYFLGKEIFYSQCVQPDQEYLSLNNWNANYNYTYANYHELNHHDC
# Method in brief: as §1
# [5] = target: ELF4 (Homo sapiens, UniProt Q99607 1-663); conditions: protein: recombinant; tags: N-terminal GST; dsDNA, one strand shown
# Chain of ELF4 (Q99607 whole entry): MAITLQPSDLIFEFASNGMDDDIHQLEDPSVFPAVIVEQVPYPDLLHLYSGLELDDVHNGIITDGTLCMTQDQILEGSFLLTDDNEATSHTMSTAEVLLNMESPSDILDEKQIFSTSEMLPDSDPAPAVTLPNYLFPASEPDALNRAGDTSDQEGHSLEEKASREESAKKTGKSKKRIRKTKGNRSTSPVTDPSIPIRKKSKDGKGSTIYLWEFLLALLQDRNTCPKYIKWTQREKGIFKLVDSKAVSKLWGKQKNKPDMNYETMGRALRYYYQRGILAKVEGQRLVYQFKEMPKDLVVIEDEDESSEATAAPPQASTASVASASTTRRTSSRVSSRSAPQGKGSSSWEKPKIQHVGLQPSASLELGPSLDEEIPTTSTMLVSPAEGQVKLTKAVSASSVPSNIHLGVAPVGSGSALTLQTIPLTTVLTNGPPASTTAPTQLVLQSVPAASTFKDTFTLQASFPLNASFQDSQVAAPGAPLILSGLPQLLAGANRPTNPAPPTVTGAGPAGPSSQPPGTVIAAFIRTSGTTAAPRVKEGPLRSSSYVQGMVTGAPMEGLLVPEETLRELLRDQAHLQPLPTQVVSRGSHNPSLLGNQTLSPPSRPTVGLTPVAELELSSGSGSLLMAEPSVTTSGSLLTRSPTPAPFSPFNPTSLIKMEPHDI
# Method in brief: as §1
# [6] = target: T3, ELK4 (Homo sapiens, UniProt P28324-2 1-405); conditions: protein: recombinant; tags: N-terminal GST; dsDNA, one strand shown
# T3 sequence: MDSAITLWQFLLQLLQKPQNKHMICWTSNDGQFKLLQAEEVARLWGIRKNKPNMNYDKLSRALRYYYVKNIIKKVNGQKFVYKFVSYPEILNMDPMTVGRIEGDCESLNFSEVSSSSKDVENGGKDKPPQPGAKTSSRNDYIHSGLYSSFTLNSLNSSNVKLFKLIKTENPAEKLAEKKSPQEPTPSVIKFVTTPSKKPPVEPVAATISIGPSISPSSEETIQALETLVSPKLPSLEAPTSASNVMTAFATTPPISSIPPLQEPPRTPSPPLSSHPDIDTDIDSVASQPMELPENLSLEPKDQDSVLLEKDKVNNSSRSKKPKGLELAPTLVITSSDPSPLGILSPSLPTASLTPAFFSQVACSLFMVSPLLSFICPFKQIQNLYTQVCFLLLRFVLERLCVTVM
# Method in brief: as §1
# [7] = target: T4, ETV2 (Homo sapiens, UniProt O00321 1-342); conditions: protein: recombinant; tags: N-terminal GST; dsDNA, one strand shown
# T4 sequence: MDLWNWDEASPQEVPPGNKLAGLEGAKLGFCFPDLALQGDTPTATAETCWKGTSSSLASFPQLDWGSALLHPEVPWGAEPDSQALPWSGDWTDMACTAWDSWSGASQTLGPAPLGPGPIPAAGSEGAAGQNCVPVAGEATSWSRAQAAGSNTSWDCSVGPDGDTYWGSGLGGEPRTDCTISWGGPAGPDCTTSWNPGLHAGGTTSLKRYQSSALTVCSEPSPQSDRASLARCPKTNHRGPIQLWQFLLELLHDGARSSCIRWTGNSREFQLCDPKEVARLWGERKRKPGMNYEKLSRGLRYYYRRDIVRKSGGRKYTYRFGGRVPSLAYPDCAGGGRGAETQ
# Method in brief: as §1
# [8] = target: T5, ELF3 (Homo sapiens, UniProt P78545 1-371); conditions: protein: recombinant; tags: N-terminal GST; dsDNA, one strand shown
# T5 sequence: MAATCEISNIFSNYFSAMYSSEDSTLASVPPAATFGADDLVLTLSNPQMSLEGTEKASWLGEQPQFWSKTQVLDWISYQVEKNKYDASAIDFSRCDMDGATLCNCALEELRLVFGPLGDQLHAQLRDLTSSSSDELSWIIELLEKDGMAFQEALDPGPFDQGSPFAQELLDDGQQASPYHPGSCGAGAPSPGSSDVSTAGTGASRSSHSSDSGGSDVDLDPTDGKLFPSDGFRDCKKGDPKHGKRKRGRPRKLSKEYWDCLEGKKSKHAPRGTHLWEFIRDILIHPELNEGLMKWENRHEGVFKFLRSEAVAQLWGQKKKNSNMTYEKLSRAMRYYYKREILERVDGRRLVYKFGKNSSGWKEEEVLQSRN
# Method in brief: as §1
# [9] = target: CRX (Homo sapiens, UniProt O43186 1-299); conditions: protein: recombinant; tags: N-terminal GST; dsDNA, one strand shown
# Chain of CRX (O43186 whole entry): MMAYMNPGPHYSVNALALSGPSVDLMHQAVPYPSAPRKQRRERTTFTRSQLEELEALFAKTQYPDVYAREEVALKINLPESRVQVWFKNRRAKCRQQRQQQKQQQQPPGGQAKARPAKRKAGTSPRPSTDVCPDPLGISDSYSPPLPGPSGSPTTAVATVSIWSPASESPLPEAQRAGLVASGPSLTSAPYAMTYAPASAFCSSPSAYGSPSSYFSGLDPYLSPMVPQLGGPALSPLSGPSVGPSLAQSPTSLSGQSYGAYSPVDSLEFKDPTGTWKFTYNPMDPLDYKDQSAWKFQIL
# Method in brief: as §1
# [10] = target: ETV1 (Homo sapiens, UniProt P50549 1-477); conditions: protein: recombinant; tags: N-terminal GST; dsDNA, one strand shown
# Chain of ETV1 (P50549 whole entry): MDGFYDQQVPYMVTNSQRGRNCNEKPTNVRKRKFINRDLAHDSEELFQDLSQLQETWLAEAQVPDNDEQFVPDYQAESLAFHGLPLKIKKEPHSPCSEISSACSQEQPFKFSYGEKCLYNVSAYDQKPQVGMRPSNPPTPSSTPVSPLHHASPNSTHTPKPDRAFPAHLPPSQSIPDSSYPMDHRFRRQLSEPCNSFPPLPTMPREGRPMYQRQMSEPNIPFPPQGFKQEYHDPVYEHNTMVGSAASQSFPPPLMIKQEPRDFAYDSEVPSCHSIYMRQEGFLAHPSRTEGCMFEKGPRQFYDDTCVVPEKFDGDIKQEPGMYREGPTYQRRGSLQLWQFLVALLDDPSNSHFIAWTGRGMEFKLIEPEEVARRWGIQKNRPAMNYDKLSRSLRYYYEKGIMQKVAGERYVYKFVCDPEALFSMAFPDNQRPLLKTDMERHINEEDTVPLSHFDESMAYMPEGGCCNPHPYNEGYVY
# Method in brief: as §1
Sequence,binding signal [1],binding signal [2],binding signal [3],binding signal [4],binding signal [5],binding signal [6],binding signal [7],binding signal [8],binding signal [9],binding signal [10]
GATTAT,"1.01 fold enrichment (6-mer frequency, TF over GST control)","1.03 fold enrichment (6-mer frequency, TF over GST control)","2.66 fold enrichment (6-mer frequency, TF over GST control)","1.09 fold enrichment (6-mer frequency, TF over GST control)","1.14 fold enrichment (6-mer frequency, TF over GST control)","1.06 fold enrichment (6-mer frequency, TF over GST control)","1.07 fold enrichment (6-mer frequency, TF over GST control)","1.16 fold enrichment (6-mer frequency, TF over GST control)","4.27 fold enrichment (6-mer frequency, TF over GST control)","1.06 fold enrichment (6-mer frequency, TF over GST control)"
CCTATG,"1.17 fold enrichment (6-mer frequency, TF over GST control)","1.28 fold enrichment (6-mer frequency, TF over GST control)","1.05 fold enrichment (6-mer frequency, TF over GST control)","1.1 fold enrichment (6-mer frequency, TF over GST control)","1.3 fold enrichment (6-mer frequency, TF over GST control)","1.35 fold enrichment (6-mer frequency, TF over GST control)","1.25 fold enrichment (6-mer frequency, TF over GST control)","1.52 fold enrichment (6-mer frequency, TF over GST control)","1.02 fold enrichment (6-mer frequency, TF over GST control)","1.24 fold enrichment (6-mer frequency, TF over GST control)"
TTCAAG,"1.2 fold enrichment (6-mer frequency, TF over GST control)","1.23 fold enrichment (6-mer frequency, TF over GST control)","1.49 fold enrichment (6-mer frequency, TF over GST control)","1.24 fold enrichment (6-mer frequency, TF over GST control)","1.29 fold enrichment (6-mer frequency, TF over GST control)","1.32 fold enrichment (6-mer frequency, TF over GST control)","1.1 fold enrichment (6-mer frequency, TF over GST control)","1.23 fold enrichment (6-mer frequency, TF over GST control)","1.18 fold enrichment (6-mer frequency, TF over GST control)","1.29 fold enrichment (6-mer frequency, TF over GST control)"
CTTAAT,"1.23 fold enrichment (6-mer frequency, TF over GST control)","1.27 fold enrichment (6-mer frequency, TF over GST control)","2.31 fold enrichment (6-mer frequency, TF over GST control)","1.32 fold enrichment (6-mer frequency, TF over GST control)","1.33 fold enrichment (6-mer frequency, TF over GST control)","1.22 fold enrichment (6-mer frequency, TF over GST control)","1.25 fold enrichment (6-mer frequency, TF over GST control)","1.35 fold enrichment (6-mer frequency, TF over GST control)","3.69 fold enrichment (6-mer frequency, TF over GST control)","1.29 fold enrichment (6-mer frequency, TF over GST control)"
CAAAAC,"1.3 fold enrichment (6-mer frequency, TF over GST control)","1.26 fold enrichment (6-mer frequency, TF over GST control)","1.05 fold enrichment (6-mer frequency, TF over GST control)","1.23 fold enrichment (6-mer frequency, TF over GST control)","1.34 fold enrichment (6-mer frequency, TF over GST control)","1.28 fold enrichment (6-mer frequency, TF over GST control)","1.24 fold enrichment (6-mer frequency, TF over GST control)","1.28 fold enrichment (6-mer frequency, TF over GST control)","1.02 fold enrichment (6-mer frequency, TF over GST control)","1.2 fold enrichment (6-mer frequency, TF over GST control)"
AGCTTA,"1.06 fold enrichment (6-mer frequency, TF over GST control)","1.07 fold enrichment (6-mer frequency, TF over GST control)","1.94 fold enrichment (6-mer frequency, TF over GST control)","1.12 fold enrichment (6-mer frequency, TF over GST control)","1.11 fold enrichment (6-mer frequency, TF over GST control)","1.08 fold enrichment (6-mer frequency, TF over GST control)","1.14 fold enrichment (6-mer frequency, TF over GST control)","1.23 fold enrichment (6-mer frequency, TF over GST control)","3.13 fold enrichment (6-mer frequency, TF over GST control)","1.23 fold enrichment (6-mer frequency, TF over GST control)"
ATCACC,"1.09 fold enrichment (6-mer frequency, TF over GST control)","1.11 fold enrichment (6-mer frequency, TF over GST control)","1.05 fold enrichment (6-mer frequency, TF over GST control)","1.1 fold enrichment (6-mer frequency, TF over GST control)","1.22 fold enrichment (6-mer frequency, TF over GST control)","1.07 fold enrichment (6-mer frequency, TF over GST control)","1.03 fold enrichment (6-mer frequency, TF over GST control)","1.17 fold enrichment (6-mer frequency, TF over GST control)","1.14 fold enrichment (6-mer frequency, TF over GST control)","1.1 fold enrichment (6-mer frequency, TF over GST control)"
